PubChem BioAssay AID624417 (National Center for Advancing Translational Sciences (NCATS), 2012)
Among all 410,000 compounds or so, about 6,400 (1.6%) were called active. Inconclusive results (about 20%) are left out. Calls follow the shape of the dose curve; as a rule, active = well fitted inhibition curve with a large enough effect; inconclusive = small, poorly fitted or top-dose-only effect; inactive = no such curve, though single readings can be large or run the other way. Shown is part of a subset that was picked to be rich in actives.

Target: Glucagon-like peptide 1 receptor (Homo sapiens) (UniProt P43220)
Experiment: qHTS of GLP-1 Receptor Inverse Agonists (Inhibition Mode); also: nearly all actives have a fitted effect of over 55% in size
Conditions: HEK293 GLP-1R CRE-luciferase, luminescence, 24 h, GLP-1R form is constitutively active; series mostly up to 38.3 µM; activity change, negative = inhibition: at the top concentration
In short: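 HEK293 cells stably co-expressing a cAMP-responsive luciferase reporter and constitutively active GLP-1R were seeded, incubated 12 h, then exposed to compounds for 24 h at 37 C. Luminescence was read 12 min after detection reagent; inverse agonists lower signal.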
% is scaled to controls: 0 for no effect and ±100 for the full control effect; potency is read from the fitted curve at half-maximal effect.

Sequence of Glucagon-like peptide 1 receptor (Homo sapiens) (P43220 whole entry, looked up): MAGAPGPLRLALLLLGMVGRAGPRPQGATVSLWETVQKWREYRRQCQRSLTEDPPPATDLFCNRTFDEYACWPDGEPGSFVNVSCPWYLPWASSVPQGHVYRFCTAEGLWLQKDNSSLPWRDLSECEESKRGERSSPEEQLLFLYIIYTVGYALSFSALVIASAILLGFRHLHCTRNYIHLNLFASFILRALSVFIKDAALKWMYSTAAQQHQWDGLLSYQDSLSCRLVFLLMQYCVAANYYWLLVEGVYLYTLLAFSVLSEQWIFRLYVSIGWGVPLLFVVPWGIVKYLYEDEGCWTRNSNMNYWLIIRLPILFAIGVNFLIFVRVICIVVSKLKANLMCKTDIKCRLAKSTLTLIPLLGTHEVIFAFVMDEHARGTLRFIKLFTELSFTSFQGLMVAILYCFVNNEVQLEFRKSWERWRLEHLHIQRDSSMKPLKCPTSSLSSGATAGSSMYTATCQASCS

SMILES	activity change, negative = inhibition	Potency
COc1cccc(N(CC(=O)N2CCc3ccccc3C2)S(C)(=O)=O)c1	0% (inactive)	–
c1ccc2c(c1)nnn2-c1ccncc1	6.01% (inactive)	–
Cc1nc2ccccc2nc1N/N=C/c1ccc(O)cc1O	-9.04% (inactive)	–
CN1CCN(C2Cc3ccc(Cl)cc3Sc3ccc(F)cc32)CC1 (configuration not stated)	–	8.91 µM (active)
Cc1cc2ncn(CCCCOc3ccccc3)c2cc1C	–	10 µM (active)
O=C(Nc1sc2c(c1C(=O)O)CCC2)c1ccccc1F	-23.1% (inactive)	–
COc1ccccc1N(C)S(=O)(=O)c1ccc(C(=O)NC2CCCCCC2)cc1	–	10 µM (active)
CCOc1ccc(NC(=O)CCS(=O)(=O)c2cccc3nsnc23)cc1	-0.803% (inactive)	–
Cc1ccccc1OCC(=O)Nc1ccc2c(c1)ncn2C	17.7% (inactive)	–
Cc1ccc(S(=O)(=O)N2C[C@@H](C)[C@]3(C2)[C@H](O)[C@H](OC(=O)NCc2ccccc2)C[C@H]2C(=O)N(c4ccccc4)C(=O)[C@H]23)cc1	-29.8% (inactive)	–
O=C(CN1C(=O)NC2(CCc3ccccc32)C1=O)NC1CCCCC1 (configuration not stated)	-4.63% (inactive)	–
CC(=O)c1cccc(-c2cnc3c(NC=O)cc(-c4ccccc4Oc4ccccc4)cn23)c1	-19.1% (inactive)	–
O=C(NCCN1CCOCC1)c1ccc2c(c1)N(Cc1cccc(Cl)c1)C(=O)c1ccccc1S2(=O)=O	-27.9% (inactive)	–
Cc1cccc(Nc2ccccc2C(=O)NCc2ccco2)c1C	–	12.6 µM (active)
O=C(C1CCN(S(=O)(=O)c2cccs2)CC1)N1CCCCCC1	0% (inactive)	–
CN(Cc1ccc(C(F)(F)F)cc1)C(=O)[C@H]1O[C@@H](n2cnc3c(N)ncnc32)[C@H](O)[C@@H]1O	28.2% (inactive)	–
Cc1nnc(NCCO)c2ccccc12	20.4% (inactive)	–
COCCNc1nc(Nc2ccccc2Cl)c2sc(-c3ccccc3)cc2n1	1.32% (inactive)	–
COc1ccc(C(C)(NC(C)=O)c2nc(-c3ccc(S(C)(=O)=O)cc3)cs2)cc1 (configuration not stated)	-9.28% (inactive)	–
CC1(C2CC2)NC(=O)N(CC(=O)N2CCN(c3ccccc3F)CC2)C1=O (configuration not stated)	3.81% (inactive)	–
CCCCCn1nnnc1C1c2ccccc2C(=O)N1Cc1ccco1 (configuration not stated)	15.6% (inactive)	–

SMILES	activity change, negative = inhibition	Potency
CCN(CC)C(=O)C1=C(C)N(Cc2ccc(F)cc2)C(=O)C(CC(=O)NC2CCCC2)C1 (configuration not stated)	1.9% (inactive)	–
COCOCCn1cc(CN2CCS(=O)(=O)N(Cc3ccc(-c4cccc(N(C)C)c4)cc3)C(CC(C)C)C2=O)nn1 (configuration not stated)	3.48% (inactive)	–
FC(F)Oc1ccccc1C1CC(c2ccc(Br)s2)Nc2ncnn21 (configuration not stated)	–	7.94 µM (active)
O=C(COC(=O)c1cccc(Cl)c1Cl)NC1CCCCCC1	-2.12% (inactive)	–
COc1ccccc1NC(=O)c1cc(C2CC2)nc2c1c(C)nn2-c1ccc(C)cc1	-11.6% (inactive)	–
CCc1ccc(N(CC(=O)NCc2cccnc2)S(=O)(=O)c2ccccc2)cc1	-16.9% (inactive)	–
CC1(C(=O)Nc2cccnc2)Cc2c(-c3ccccc3)ccnc2O1 (configuration not stated)	1.75% (inactive)	–
O=C(CSc1nnc2ccccn12)c1ccccc1	11.5% (inactive)	–
C[C@@H]1C(c2ccc(F)cc2)=NN(c2ccc(Br)cc2)[C@H]1C(=O)N1CCOC1=O	–	10 µM (active)
Fc1cccc(Cc2noc(CN3CCN(c4cnccn4)CC3)n2)c1	-5.63% (inactive)	–
O=C(C1=C[C@H](C2CC2)C[C@H](OCc2ccc(CO)cc2)O1)N1CCN(Cc2ccccc2)CC1	5.02% (inactive)	–
CCCCN1C(=O)C(CC(=O)NCc2cccs2)CC(C(=O)N2CCOCC2)=C1C (configuration not stated)	10.4% (inactive)	–
O=C(OCCN1CCOCC1)C1(c2ccccc2)CCCCC1	-20% (inactive)	–
CCOc1ccccc1C1CC(c2ccccc2)Nc2nc(N)nn21 (configuration not stated)	4.9% (inactive)	–
CN(CCO)C(=O)c1nc[nH]c1C(=O)N(C)Cc1ccccc1	19.1% (inactive)	–
CCCCNC(=O)c1nc(C2CCN(S(=O)(=O)c3ccc(F)c(F)c3)CC2)oc1-c1cccc(C(F)(F)F)c1	28.4% (inactive)	–
Cc1ccc(S(=O)(=O)N(C)C)cc1NC(=O)COC(=O)c1c(C)noc1C	2.65% (inactive)	–
Cc1c(NC(=O)CSc2cccc3cccnc23)c(=O)n(-c2ccccc2)n1C	–	5.62 µM (active)
Oc1c(CN2CCN(c3ccc(F)cc3)CC2)cc(Cl)c2cccnc12	–	2.51 µM (active)
COc1ccc(NC(=O)C2COc3ccccc3O2)cc1 (configuration not stated)	-25.7% (inactive)	–
Cc1cccc(C(=O)OCC(=O)Nc2sccc2C(N)=O)c1C	-14.6% (inactive)	–

SMILES	activity change, negative = inhibition	Potency
CCOc1ccc(CN2CCCN(C)CC2)cc1	-20.5% (inactive)	–
Cc1ccc([C@@H]2CC(=O)[C@@H]3CN(S(=O)(=O)c4ccc(C)cc4)[C@H](c4ccccc4F)C[C@@H]3N2S(=O)(=O)c2ccc(Cl)cc2)cc1	-28% (inactive)	–
COc1ccc(C(=O)O)cc1S(=O)(=O)NC1CCN(Cc2ccccc2)CC1	7.59% (inactive)	–
CCN(CC(=O)NCc1cccs1)S(=O)(=O)c1ccc(NC(C)=O)cc1	9.52% (inactive)	–
Cc1ccc(CCNC(=O)C2CCN(c3nnc(-n4cccc4CNc4ccc(C)cc4)s3)CC2)cc1	–	4.47 µM (active)
O=C1OC(Oc2ccc(Br)cc2)(c2ccccc2)c2ccccc21 (configuration not stated)	–	10 µM (active)
COc1ccc2c(c1)C=CC1(O2)N(CCO)c2ccccc2C1(C)C (configuration not stated)	–	2.51 µM (active)
CC(C)(C)c1ccc(S(=O)(=O)NC(=O)C2(C)CCN2C(=O)CC2CC2)cc1 (configuration not stated)	-9.62% (inactive)	–
CN1CCN(S(=O)(=O)c2ccc(N3CCN(c4ccccc4O)CC3)c([N+](=O)[O-])c2)CC1	–	10 µM (active)
Cc1ccc(-c2cnc(C3CC3)o2)cc1S(=O)(=O)Nc1cccc(C)c1C	-11% (inactive)	–
Cc1ccc2c(c1)N(C(=O)Nc1ccc(Br)cc1F)CCO2	3.59% (inactive)	–
O=C(Nc1nnc(-c2ccccc2F)s1)c1ccccc1F	42.3% (inactive)	–
O=C(Nc1ccc(S(=O)(=O)Nc2nccs2)cc1)c1cc(-c2ccncc2)nc2ccccc12	3.63% (inactive)	–
CCc1ccccc1OCC(=O)Nc1nnc(C2CC2)s1	10.4% (inactive)	–
Cc1noc(C)c1CSCC(=O)Nc1nc2ccc(Oc3ccccc3)cc2s1	–	7.94 µM (active)
COc1cc(CNC2CCCC2)c(Br)cc1OCc1ccccc1	–	3.16 µM (active)
CN(C)C1CN(Cc2cn(Cc3ccccc3)nn2)S(=O)(=O)C1 (configuration not stated)	8.92% (inactive)	–
COc1ccc(CNC(=O)COC(=O)c2c(C)nn(-c3ccccc3)c2C)cc1OC	-0.123% (inactive)	–
Cc1nc2nc3c(cn2n1)C(=O)CC(c1ccccc1)C3 (configuration not stated)	-0.051% (inactive)	–
CO[C@@H]1CN(C)C(=O)c2cc(NC(=O)C3CC3)ccc2OC[C@H](C)N(C(=O)CN2CCOCC2)C[C@@H]1C	19.3% (inactive)	–
